Inconclusive results are not listed. Activity calls are given as the source filed them. Calls come from the whole dose curve; as a rule, active = well fitted cell-killing curve with a large enough effect; inconclusive = small, poorly fitted or top-dose-only effect; inactive = flat fitted curve, though single readings scatter.

The assay is described as follows: Cell Viability - Mesenchymal (AID 546).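 Note: cells exposed to compound for 40 hours before reading.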 As to conditions: mesenchymal cells viability, qHTS; series mostly up to 91.7 µM. The text has this: NIH Chemical Genomics Center [NCGC]
NIH Molecular Libraries Screening Centers Network [MLSCN]
National Institutes of Environmental Health Sciences [NIEHS]
National Toxicology Program [NTP]
We have developed a 1536-well cell-based assay for quantitative high throughput screening (qHTS) against a number of cell lines to determine in vitro cytotoxicity of small molecules. This particular assay uses the kidney mesenchymal cell line which is derived from normal human renal glomeruli.
NCGC Assay Protocol Summary:
The CellTiter-Glo luminescent cell viability assay (Promega) is a homogeneous method to measure the number of viable cells in culture. The end point readout of this assay is based on quantitation of intracellular ATP, an indicator of metabolic activity, using the luciferase reaction. Luciferase catalyzes the oxidation of beetle Luciferin to oxyluciferin and light in the presence of ATP. The luminescent signal is proportional to amount of ATP present.
Using the CellTiter-Glo luminescent cell viability assay, the amount of cellular ATP was measured in the kidney mesenchymal cell line with complete culture medium following compound treatment for 40 hours. The assay was performed in opaque white Kalypsys 1536-well plates. In the screen, tamoxifen and doxorubicin were used as positive controls. Library compounds were measured for their ability to cause acute toxicity in the cell line, as reflected by a decrease in intracellular ATP levels, in a concentration-dependent manner. […] AC50 values were determined from concentration-response data modeled with the standard Hill equation.
qHTS protocol for CellTiter Glo kidney mesenchymal cells cellular assay
[Step] [Parameter] [Value] [Description]
1. Reagent; 5 uL; 1000 kidney mesenchymal cells/well
2. Time; 5 hr; 37 °C incubation
4. Controls; 23 nL; Tamoxifen 0.34 uM to 100 uM & Doxorubicin 0.02 nM to 100 uM
5. Time; 40 hr; 37 °C incubation
6. Reagent; 5 uL; CellTiter Glo reagent
7. Time; 20 min; Room Temperature
8. Detection; Luminescence; Viewlux plate reader
Keywords: cell viability, cytotoxicity, Kidney mesenchymal cell line, luminescence, NTPHTS, NTPHTS_NCGC, NIEHS, EPA, DSSTox, MLSMR, MLSCN, NIH Roadmap, qHTS, NCGC
For orientation: Quantitative high-throughput screening tests each substance at several concentrations.
As to `C=C[C@H]1CN2CC[C@H]1C[C@@H]2[C@@H](O)c1ccnc2ccc(OC)cc12`, the compound was classed as inactive. Turning to `COc1cc([C@H]2Oc3cc([C@H]4Oc5cc(O)cc(O)c5C(=O)[C@@H]4O)ccc3O[C@@H]2CO)ccc1O`, the result was inactive. As for `COc1ccc(C(Cl)=C(c2ccc(OC)cc2)c2ccc(OC)cc2)cc1`, the outcome was inactive. To `CCOc1ccc(NC(C)=O)cc1` belongs “inactive”; to `OC[C@H]1O[C@@H]2O[C@H]3[C@H](O)[C@@H](O)[C@@H](O[C@H]4[C@H](O)[C@@H](O)[C@@H](O[C@H]5[C@H](O)[C@@H](O)[C@@H](O[C@H]6[C@H](O)[C@@H](O)[C@@H](O[C@H]7[C@H](O)[C@@H](O)[C@@H](O[C@H]8[C@H](O)[C@@H](O)[C@@H](O[C@H]1[C@H](O)[C@H]2O)O[C@@H]8CO)O[C@@H]7CO)O[C@@H]6CO)O[C@@H]5CO)O[C@@H]4CO)O[C@@H]3CO`, “inactive”. On to `CCOc1ccccc1C(N)=O`, for which the compound was classed as inactive.

Turning to `O=C(O)c1ccc(S(=O)(=O)N(Cl)Cl)cc1`, the compound was called inactive. Consider `CCCCC(CC)COC(=O)c1ccc(N(C)C)cc1` (centres undefined), for which the outcome was inactive. Regarding `NC(=O)c1ccccc1O`, the result was inactive. `Oc1c(Cl)cc(Cl)c(Cl)c1Cc1c(O)c(Cl)cc(Cl)c1Cl`: the call was inactive.

Turning to `C/C=C/c1ccc(O)c(OC)c1`, the result was inactive. As to `NCCNc1cccc2ccccc12`, the call was inactive. As for `CCCN(CCC)S(=O)(=O)c1ccc(C(=O)O)cc1`, the compound was called inactive. `COc1ccc(C(=O)c2ccccc2)c(O)c1`: the result was inactive.

(Values after PubChem BioAssay (NCATS).)
